Experimental findings from PubChem BioAssay (EPA / NIEHS) are described below.

The target in assay [1] is Estrogen receptor (Homo sapiens) (UniProt P03372). In words: ATG_ERa_TRANS: Attagene TRANS-FACTORIAL HepG2 Assay for human Estrogen Receptor alpha (ERa) (AID 2282970; active means hit-call score of the fitted dose curve at least 0.9, where 1 is the maximum). Conditions: HepG2 Attagene TRANS ERa GAL4 reporter, mRNA. The essentials: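 One of 30 multiplexed endpoints from a HepG2 TRANS system, this one reports ERa-Gal4-driven reporter mRNA. Transcripts were quantified 24 hours post-dosing by fluorescent RT-PCR and capillary electrophoresis, with activity scored as induction over DMSO.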

Read-out in assay [2]: Human Leukocyte Antigen - DR isotype (HLADR), HLA-DRA (gene 3122)
In words: BSK_3C_HLADR: BioMAP Diversity Plus: 3C Assay for Human Leukocyte Antigen - DR isotype (HLADR) Biomarker Activity (AID 2283019).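 On outcome: ELISA of cell-surface HLA-DR on HUVEC 24 h after dosing.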 As to conditions: primary human endothelial cells (HUVEC); actives raise or lower the signal. In outline:
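Primary human umbilical vein endothelial cells (3C system) were dosed with compound and cell-surface HLA-DR was quantified by ELISA at 24 h. Activity was fitted bidirectionally against DMSO as negative control and baseline.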

Read-out in assay [3]: Vascular endothelial growth factor receptor 2 (Homo sapiens) (UniProt P35968)
In words: BSK_4H_VEGFRII: BioMAP Diversity Plus: 4H Assay for Vascular endothelial growth factor receptor 2 (VEGFR2) Biomarker Activity (AID 2283031).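 On AC50: cell-surface VEGFR2 protein level quantified by ELISA.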 Conditions: primary human endothelial cells (HUVEC); actives raise or lower the signal. In outline: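 Primary human umbilical vein endothelial cells in the BioMAP 4H system were dosed with test chemical, and 24 h later VEGFRII was measured by ELISA. Activity was fitted bidirectionally against DMSO as negative control and baseline.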

Read-out in assay [4]: Interleukin-8 (IL8), CXCL8 (gene 3576)
In words: BSK_CASM3C_IL8: BioMAP Diversity Plus: CASM3C Assay for Interleukin-8 (IL8) Biomarker Activity (AID 2283042).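 Further: IL-8 protein level quantified by ELISA.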 As to conditions: primary human coronary artery smooth muscle cells; actives raise or lower the signal.

Read-out in assay [5]: Monokine induced gamma interferon (MIG), CXCL9 (gene 4283)
In words: BSK_CASM3C_MIG: BioMAP Diversity Plus: CASM3C Assay for Monokine induced gamma interferon (MIG) Biomarker Activity (AID 2283048).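 Further: MIG protein level measured by ELISA.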 As to conditions: primary human coronary artery smooth muscle cells; actives raise or lower the signal.

Read-out in assay [6]: Urokinase-type plasminogen activator receptor (uPAR), PLAUR (gene 5329)
In words: BSK_CASM3C_uPAR: BioMAP Diversity Plus: CASM3C Assay for Urokinase-type plasminogen activator receptor (uPAR) Biomarker Activity (AID 2283054).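 Further: cell-surface uPAR protein level quantified by ELISA.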 Conditions: primary human coronary artery smooth muscle cells; actives raise or lower the signal.

Read-out in assay [7]: Tissue Factor, F3 (gene 2152)
In words: BSK_LPS_TissueFactor: BioMAP Diversity Plus: LPS Assay for Tissue Factor Biomarker Activity (AID 2283084). Conditions: primary human HUVEC with PBMC; actives raise or lower the signal. The essentials: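 Human umbilical vein endothelial cells co-cultured with peripheral blood mononuclear cells were dosed and stimulated with LPS. Cell-surface CD142 was quantified by ELISA at 24 h. Activity was fitted bidirectionally against DMSO baseline.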

Read-out in assay [8]: Vascular cell adhesion molecule 1 (VCAM1), VCAM1 (gene 7412)
In words: BSK_LPS_VCAM1: BioMAP Diversity Plus: LPS Assay for Vascular cell adhesion molecule 1 (VCAM1) Biomarker Activity (AID 2283086). As to conditions: primary human HUVEC with PBMC; actives raise or lower the signal. In outline:
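VCAM-1 quantified by ELISA in an LPS-activated co-culture of human endothelial cells and peripheral blood mononuclear cells, read 24 h post-treatment. Fitted in both directions versus DMSO; parallel SRB staining flags overt cytotoxicity.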

Read-out in another assay: CD40, CD40 (gene 958)
In words: BSK_SAg_CD40: BioMAP Diversity Plus: SAg Assay for CD40 Biomarker Activity (AID 2283088). Conditions: primary human HUVEC with PBMC; actives raise or lower the signal. The essentials: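 Human umbilical vein endothelial cells co-cultured with PBMC; CD40 levels measured by ELISA with fluorescence read-out 24 h after chemical dosing. Gain or loss of signal fitted bidirectionally against DMSO baseline.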

Read-out in assay [9]: Interleukin-8 (IL8), CXCL8 (gene 3576)
In words: BSK_SAg_IL8: BioMAP Diversity Plus: SAg Assay for Interleukin-8 (IL8) Biomarker Activity (AID 2283094). As to conditions: primary human HUVEC with PBMC; actives raise or lower the signal. The essentials: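 ELISA readout of IL-8 from a superantigen-activated endothelial/PBMC primary human co-culture, taken 24 h post-dosing and fitted in both directions against DMSO; parallel SRB total-protein staining flags overt cytotoxicity.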

The nature of assay [10]: BSK_SAg_SRB: Viability Assessment in the BioMAP Diversity Plus: SAg Assay (AID 2283096).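 Further: cells read one day after compound addition; hits may be either gain or loss of signal compared with DMSO.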 As to conditions: primary human HUVEC with PBMC. In outline: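 This overt-cytotoxicity endpoint quantifies protein in human endothelial/PBMC co-cultures at 24 h using SRB absorbance (560 nm) after trichloroacetic acid fixation. Values reflect signal change from the DMSO negative control, fitted bidirectionally.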

A short description of assay [11]: BSK_BT_PBMCCytotoxicity: PBMC Cytotoxicity Assessment in the BioMAP Diversity Plus: BT Assay (AID 2284225).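 Further: PBMC viability measured by Alamar Blue dye reduction fluorescence.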 As to conditions: primary human B cells with PBMC. In outline:
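Viability by Alamar Blue reduction (6 h, ex/em 546/580 nm) after 90 h culture of SEB/TSST-1-activated PBMC (20 ng/mL each) given compound 1 h before activation. DMSO served as baseline for curve fitting.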

Read-out in assay [12]: Secreted IgG (sIgG), gene 3500
In words: BSK_BT_sIgG: BioMAP Diversity Plus: BT Assay for Secreted IgG (sIgG) Biomarker Activity (AID 2284226). Conditions: primary human B cells with PBMC. The essentials:
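ELISA quantitation of secreted IgG from human B cells co-cultured with PBMC, sampled 24 h post-dosing. Values fitted relative to DMSO vehicle as baseline, positive fitting direction.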

Assay [13] is described as follows: BSK_BT_Bcell_Proliferation: Viability Assessment in the BioMAP Diversity Plus: BT Assay for B cell Proliferation (AID 2284227). Conditions: primary human B cells with PBMC. In outline:
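SRB-based protein staining (0.1% SRB after 10% TCA fixation, 560 nm) quantifies proliferation in human B cells co-cultured with PBMC, 72 h post-dosing, with signal gain scored relative to DMSO negative control.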

Read-out in assay [14]: Interleukin 17A (IL17A), IL17A (gene 3605)
In words: BSK_BT_xIL17A: BioMAP Diversity Plus: BT Assay for Interleukin 17A (IL17A) Biomarker Activity (AID 2284229). Conditions: primary human B cells with PBMC. In outline:
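B cells co-cultured with PBMC were exposed to test chemicals, and secreted IL-17A was quantified 24 h after dosing by Luminex xMAP bead immunoassay. Activity was fitted in the gain direction against DMSO as baseline.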

Read-out in assay [15]: Collagen III, COL3A1 (gene 1281)
In words: BSK_MyoF_CollagenIII: BioMAP Diversity Plus: MyoF Assay for Collagen III Biomarker Activity (AID 2284239). As to conditions: primary human lung fibroblasts. In outline:
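Human lung fibroblasts were dosed with chemicals and, 24 hours later, collagen III was measured by ELISA. Activity was fitted in the positive direction against the DMSO negative-control baseline.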

Read-out in assay [16]: Interleukin 2 (IL2), IL2 (gene 3558)
In words: BSK_BT_xIL2: BioMAP Diversity Plus: BT Assay for Interleukin 2 (IL2) Biomarker Activity (AID 2284245). Conditions: primary human B cells with PBMC. In outline:
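Secreted IL-2 was read by Luminex xMAP from B cells co-cultured with PBMC (human primary) 24 h post-dosing; activity was analysed as gain of signal relative to DMSO vehicle.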

Read-out in assay [17]: Collagen IV, COL4A1 (gene 1282)
In words: BSK_MyoF_CollagenIV: BioMAP Diversity Plus: MyoF Assay for Collagen IV Biomarker Activity (AID 2284247). As to conditions: primary human lung fibroblasts. The essentials: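 Collagen IV quantified by ELISA in human lung fibroblast cultures 24 h after chemical treatment, with DMSO as baseline. Parallel SRB staining (0.1% SRB after TCA fixation, 560 nm) flags overt cytotoxicity.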

Read-out in assay [18]: Plasminogen activator inhibitor-1 (PAI1), SERPINE1 (gene 5054)
In words: BSK_MyoF_PAI1: BioMAP Diversity Plus: MyoF Assay for Plasminogen activator inhibitor-1 (PAI1) Biomarker Activity (AID 2284256).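 On outcome: PAI-1 protein level measured by ELISA in fibroblast cultures; PAI-1 read 24 h after compound addition.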 As to conditions: primary human lung fibroblasts. The essentials:
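ELISA read-out of PAI-1 from primary human lung fibroblast cultures 24 h after dosing; gain-of-signal fit versus DMSO control.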

Read-out in assay [19]: Matrix Metallopeptidase 1 (MMP1), MMP1 (gene 4312)
In words: BSK_MyoF_MMP1: BioMAP Diversity Plus: MyoF Assay for Matrix Metallopeptidase 1 (MMP1) Biomarker Activity (AID 2284268). As to conditions: primary human lung fibroblasts. In outline:
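ELISA readout of MMP1 in primary human lung fibroblast cultures, 24 h post-dosing. Gain of signal versus DMSO vehicle control defines activity. Parallel SRB staining (0.1% after 10% TCA fixation, 560 nm) flags overt cytotoxicity.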

Inconclusive results are not listed. Calls of active or inactive are those of the source. How the source made its calls, unless noted: active means hit-call score of the fitted dose curve at least 0.9, where 1 is the maximum; inactive means score below 0.9.

Sequence of Estrogen receptor (Homo sapiens) (P03372 whole entry, looked up, the tested form may be a part): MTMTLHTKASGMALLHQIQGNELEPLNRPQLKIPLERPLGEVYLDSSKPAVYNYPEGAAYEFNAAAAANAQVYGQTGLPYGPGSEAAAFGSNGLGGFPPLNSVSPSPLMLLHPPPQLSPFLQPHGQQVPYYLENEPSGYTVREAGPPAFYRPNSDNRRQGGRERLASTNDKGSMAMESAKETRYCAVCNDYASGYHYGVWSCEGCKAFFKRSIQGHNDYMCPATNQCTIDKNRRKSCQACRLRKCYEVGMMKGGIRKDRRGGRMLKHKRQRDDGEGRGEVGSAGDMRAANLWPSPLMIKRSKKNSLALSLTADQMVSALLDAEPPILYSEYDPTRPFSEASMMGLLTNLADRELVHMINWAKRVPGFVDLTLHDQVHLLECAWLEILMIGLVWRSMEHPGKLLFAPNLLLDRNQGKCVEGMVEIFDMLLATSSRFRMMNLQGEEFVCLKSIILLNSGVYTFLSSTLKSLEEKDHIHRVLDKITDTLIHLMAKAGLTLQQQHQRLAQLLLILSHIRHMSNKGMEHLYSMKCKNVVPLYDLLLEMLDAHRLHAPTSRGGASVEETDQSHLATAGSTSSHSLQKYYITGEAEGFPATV

For the compound `Clc1ccc(-c2ccccc2)cc1`, the half-maximal activity concentration (AC50) (usually the midpoint of the concentration-response curve, whichever way the signal moves) was 36.8 µM (active) in assay [1] and 0.121 µM (active) in [18]. For the same compound, the result in assay [2], in [3], in assay [4], in assay [5], in [6] and in assay [7] was inactive. Besides, the outcome in assay [8] is “inactive”; with CD40, CD40 (gene 958), “inactive”; in assay [9], “inactive”; in assay [10] it was “inactive”; in assay [11], “inactive”; in assay [12], “inactive”. In addition, the result in assay [13], in assay [14], in assay [15], in assay [16], in assay [17] and in assay [19] was inactive.
On to `C[C@]12CCC(=O)C(O)=C1CC[C@@H]1[C@@H]2CC[C@]2(C)C(=O)CC[C@@H]12`, for which, in assay [1], the AC50 was 9.42 µM (active).
Consider `CCCOC(=O)c1ccccc1C(=O)OCCC`, for which the AC50 was 33.7 µM (active) in assay [1], 7.06 µM (active) in assay [2], 5.19 µM (active) in [6] and 20 µM (active) in assay [12]. The outcome was “inactive” in assay [3]; “inactive” in [4]; “inactive” in assay [5]; “inactive” in [7]; “inactive” in assay [8]; “inactive” with CD40, CD40 (gene 958). Moreover, the result in assay [9], in [10], in assay [11], in assay [13], in assay [14] and in assay [15] was inactive. In addition, the outcome in [16], in [17], in assay [18] and in [19] was inactive.
With `C=C(Cl)Cl`, in assay [1], the compound was classed as inactive.
For `CCC(C)c1cc([N+](=O)[O-])cc([N+](=O)[O-])c1OC(=O)C=C(C)C` (stereo not given), the concentration at half-maximal activity (AC50) in assay [2] was 5.85 µM (active); in [3] it was 8.71 µM (active); in [4], 9.2 µM (active); in assay [5], 33 µM (active); in assay [7], 33.5 µM (active); in assay [8], 20 µM (active). Besides, the AC50 is 7.96 µM (active) in the assay with CD40, CD40 (gene 958); 15.3 µM (active) in [10]; 20 µM (active) in assay [11]; 20 µM (active) in assay [12]; 32.6 µM (active) in assay [13]; 14.4 µM (active) in assay [14]. The half-maximal activity concentration (AC50) in assay [15] is 5.36 µM (active); in [16] it was 30.9 µM (active); in assay [17] it was 12.3 µM (active); in [18] it was 11.6 µM (active). For the same compound, the outcome in assay [9] and in assay [19] was inactive.
